# The full data set covers some 8,800 targets. This sample favours those with a hit. About 0.5% of all pairs of compound and target were hits.
# Compound: NCC(=O)Nc1ccc(-n2nc(C(F)(F)F)cc2-c2ccc3c(ccc4ccccc43)c2)cc1
# Assay: log2 fold change, soluble protein after heating vs DMSO (PISA); higher = thermal stabilisation; K562 lysate, 10 uM; active = over 0.2 and 3.5 SD of the protein, either way, in both replicates (recomputed)
# Method in brief: (§1)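 A 30 min treatment with 10 μM compound was applied to crude K562 extract at 1 mg/mL protein in PBS pH 7.4 with 1 mM MgCl2. Heating for 3 min spanned 48°C-58°C, after which aliquots were pooled, adjusted to 0.5% NP-40 at 4°C and spun at 21,000xg for 90 min. TMTpro 16plex LC-MS/MS of the supernatant, with channel sums equalised, gave values recorded as log-two fold change in thermal stability against solvent controls, from duplicates.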
# Chain of UniProt Q9NVH2 (Q9NVH2 whole entry, looked up): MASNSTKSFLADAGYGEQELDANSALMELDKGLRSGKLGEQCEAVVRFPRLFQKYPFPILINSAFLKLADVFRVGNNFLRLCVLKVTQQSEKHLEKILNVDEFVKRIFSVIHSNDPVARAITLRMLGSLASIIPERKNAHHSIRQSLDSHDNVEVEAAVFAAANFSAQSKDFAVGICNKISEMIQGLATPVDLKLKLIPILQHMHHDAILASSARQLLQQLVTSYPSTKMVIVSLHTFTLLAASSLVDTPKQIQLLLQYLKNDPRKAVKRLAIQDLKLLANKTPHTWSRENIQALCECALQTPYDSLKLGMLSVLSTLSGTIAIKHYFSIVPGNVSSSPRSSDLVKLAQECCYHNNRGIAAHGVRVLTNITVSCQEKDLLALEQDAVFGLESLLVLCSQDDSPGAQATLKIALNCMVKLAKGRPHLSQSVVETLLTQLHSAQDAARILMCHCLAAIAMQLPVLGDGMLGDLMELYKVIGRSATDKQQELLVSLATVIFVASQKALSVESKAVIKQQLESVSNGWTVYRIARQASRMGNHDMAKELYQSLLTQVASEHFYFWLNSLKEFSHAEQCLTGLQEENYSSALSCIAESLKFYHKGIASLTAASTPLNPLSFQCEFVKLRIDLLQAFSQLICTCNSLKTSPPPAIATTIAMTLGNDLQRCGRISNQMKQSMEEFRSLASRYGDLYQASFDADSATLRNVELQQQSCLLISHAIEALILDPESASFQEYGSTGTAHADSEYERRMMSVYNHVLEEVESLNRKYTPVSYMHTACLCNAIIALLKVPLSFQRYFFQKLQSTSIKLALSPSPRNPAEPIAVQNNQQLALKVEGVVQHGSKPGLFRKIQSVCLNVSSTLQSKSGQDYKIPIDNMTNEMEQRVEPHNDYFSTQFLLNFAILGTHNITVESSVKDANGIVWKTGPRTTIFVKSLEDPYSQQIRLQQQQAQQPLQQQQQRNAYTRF
# Chain of UniProt P02724 (P02724 whole entry, looked up): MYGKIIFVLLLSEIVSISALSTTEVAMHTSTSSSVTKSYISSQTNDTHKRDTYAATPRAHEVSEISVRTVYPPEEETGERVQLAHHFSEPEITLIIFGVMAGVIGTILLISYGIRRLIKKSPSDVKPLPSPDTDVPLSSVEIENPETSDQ
# Chain of UniProt Q8IYU2 (Q8IYU2 whole entry, looked up): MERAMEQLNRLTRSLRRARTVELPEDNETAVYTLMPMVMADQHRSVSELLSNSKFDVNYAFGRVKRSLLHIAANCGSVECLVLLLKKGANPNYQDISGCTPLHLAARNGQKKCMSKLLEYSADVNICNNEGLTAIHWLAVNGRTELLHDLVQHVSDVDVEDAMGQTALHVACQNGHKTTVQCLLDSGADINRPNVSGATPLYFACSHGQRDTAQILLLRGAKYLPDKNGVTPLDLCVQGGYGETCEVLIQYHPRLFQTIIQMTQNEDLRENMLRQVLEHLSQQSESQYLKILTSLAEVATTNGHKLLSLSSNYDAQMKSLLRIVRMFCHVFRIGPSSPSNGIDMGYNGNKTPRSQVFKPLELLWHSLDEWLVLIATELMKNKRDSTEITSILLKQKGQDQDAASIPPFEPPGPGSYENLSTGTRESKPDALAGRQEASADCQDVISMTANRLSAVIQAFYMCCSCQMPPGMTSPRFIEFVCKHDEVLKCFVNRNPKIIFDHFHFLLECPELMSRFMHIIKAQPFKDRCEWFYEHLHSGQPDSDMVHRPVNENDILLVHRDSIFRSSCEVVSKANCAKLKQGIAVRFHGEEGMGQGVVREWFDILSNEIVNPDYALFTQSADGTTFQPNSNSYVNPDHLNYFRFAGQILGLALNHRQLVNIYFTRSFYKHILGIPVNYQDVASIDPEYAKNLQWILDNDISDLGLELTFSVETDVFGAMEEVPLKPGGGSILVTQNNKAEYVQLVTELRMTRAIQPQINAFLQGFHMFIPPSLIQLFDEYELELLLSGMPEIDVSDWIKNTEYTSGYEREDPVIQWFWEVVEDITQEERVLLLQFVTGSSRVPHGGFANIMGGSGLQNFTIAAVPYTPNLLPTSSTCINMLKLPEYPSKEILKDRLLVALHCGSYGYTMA
# Chain of UniProt Q01581 (Q01581 whole entry, looked up): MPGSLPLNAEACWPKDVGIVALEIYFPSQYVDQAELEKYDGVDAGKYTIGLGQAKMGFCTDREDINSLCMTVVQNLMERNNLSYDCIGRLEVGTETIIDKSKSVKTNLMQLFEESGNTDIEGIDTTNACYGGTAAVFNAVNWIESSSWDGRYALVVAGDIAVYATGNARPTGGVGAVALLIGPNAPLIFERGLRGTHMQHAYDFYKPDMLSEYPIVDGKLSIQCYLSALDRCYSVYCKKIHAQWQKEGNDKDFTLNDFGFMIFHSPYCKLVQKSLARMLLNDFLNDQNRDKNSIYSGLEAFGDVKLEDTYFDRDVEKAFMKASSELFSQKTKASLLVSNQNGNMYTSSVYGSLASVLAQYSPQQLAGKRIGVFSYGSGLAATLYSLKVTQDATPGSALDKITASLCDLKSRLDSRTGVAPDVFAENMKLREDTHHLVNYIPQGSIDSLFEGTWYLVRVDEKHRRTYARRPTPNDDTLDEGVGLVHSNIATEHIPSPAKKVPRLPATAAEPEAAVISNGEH
# Chain of UniProt Q13547 (Q13547 whole entry, looked up): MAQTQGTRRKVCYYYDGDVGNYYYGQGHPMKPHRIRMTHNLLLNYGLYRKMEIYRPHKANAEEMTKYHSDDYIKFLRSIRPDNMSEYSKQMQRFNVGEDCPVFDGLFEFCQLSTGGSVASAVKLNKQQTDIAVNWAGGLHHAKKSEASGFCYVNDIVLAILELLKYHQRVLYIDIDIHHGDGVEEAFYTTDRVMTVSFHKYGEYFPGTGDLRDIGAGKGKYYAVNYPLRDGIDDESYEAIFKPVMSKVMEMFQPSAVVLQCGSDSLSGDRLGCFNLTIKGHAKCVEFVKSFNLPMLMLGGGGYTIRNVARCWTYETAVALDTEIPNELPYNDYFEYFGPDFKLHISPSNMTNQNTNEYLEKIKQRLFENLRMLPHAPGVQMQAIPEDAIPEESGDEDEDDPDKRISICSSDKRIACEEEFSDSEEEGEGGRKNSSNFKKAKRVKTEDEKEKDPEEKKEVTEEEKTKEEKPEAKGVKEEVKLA
# Chain of UniProt Q9NVX7 (Q9NVX7 whole entry, looked up): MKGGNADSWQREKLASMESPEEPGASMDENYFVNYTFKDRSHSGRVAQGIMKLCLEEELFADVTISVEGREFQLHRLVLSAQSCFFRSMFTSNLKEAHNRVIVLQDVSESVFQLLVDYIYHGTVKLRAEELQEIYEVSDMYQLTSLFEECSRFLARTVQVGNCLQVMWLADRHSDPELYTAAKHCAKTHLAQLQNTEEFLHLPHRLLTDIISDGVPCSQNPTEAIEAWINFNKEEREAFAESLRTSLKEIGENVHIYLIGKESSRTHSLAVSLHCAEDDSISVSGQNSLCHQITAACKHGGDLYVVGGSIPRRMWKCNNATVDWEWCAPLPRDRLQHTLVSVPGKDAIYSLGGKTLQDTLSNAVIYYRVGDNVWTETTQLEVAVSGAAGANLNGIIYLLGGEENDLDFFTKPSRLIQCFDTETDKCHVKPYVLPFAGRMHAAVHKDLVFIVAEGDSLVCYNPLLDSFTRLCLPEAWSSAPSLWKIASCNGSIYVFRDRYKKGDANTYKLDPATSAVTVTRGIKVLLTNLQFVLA
# Chain of UniProt Q14103 (Q14103 whole entry, looked up): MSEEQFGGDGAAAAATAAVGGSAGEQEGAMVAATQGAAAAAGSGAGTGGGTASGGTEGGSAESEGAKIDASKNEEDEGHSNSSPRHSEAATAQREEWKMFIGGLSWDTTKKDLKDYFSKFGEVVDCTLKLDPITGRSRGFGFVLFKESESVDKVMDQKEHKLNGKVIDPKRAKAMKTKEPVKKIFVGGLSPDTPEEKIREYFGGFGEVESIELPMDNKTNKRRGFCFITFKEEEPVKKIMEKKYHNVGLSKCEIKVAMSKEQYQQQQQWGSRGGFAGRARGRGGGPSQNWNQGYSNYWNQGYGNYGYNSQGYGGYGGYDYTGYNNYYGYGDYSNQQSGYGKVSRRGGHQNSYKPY
# Chain of UniProt P36969 (P36969 whole entry, looked up): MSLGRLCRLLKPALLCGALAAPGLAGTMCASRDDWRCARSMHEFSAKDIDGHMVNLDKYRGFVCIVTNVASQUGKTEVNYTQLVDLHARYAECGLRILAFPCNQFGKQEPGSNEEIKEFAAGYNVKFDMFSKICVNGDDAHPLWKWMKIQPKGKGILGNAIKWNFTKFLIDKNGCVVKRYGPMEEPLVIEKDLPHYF
# Chain of UniProt Q6DN03 (Q6DN03 whole entry, looked up): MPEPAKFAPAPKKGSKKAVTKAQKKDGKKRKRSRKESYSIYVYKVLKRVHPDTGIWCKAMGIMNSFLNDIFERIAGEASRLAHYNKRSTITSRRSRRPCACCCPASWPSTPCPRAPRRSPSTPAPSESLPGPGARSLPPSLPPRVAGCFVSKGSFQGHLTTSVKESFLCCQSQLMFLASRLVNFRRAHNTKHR
# Chain of UniProt Q8NEC7 (Q8NEC7 whole entry, looked up): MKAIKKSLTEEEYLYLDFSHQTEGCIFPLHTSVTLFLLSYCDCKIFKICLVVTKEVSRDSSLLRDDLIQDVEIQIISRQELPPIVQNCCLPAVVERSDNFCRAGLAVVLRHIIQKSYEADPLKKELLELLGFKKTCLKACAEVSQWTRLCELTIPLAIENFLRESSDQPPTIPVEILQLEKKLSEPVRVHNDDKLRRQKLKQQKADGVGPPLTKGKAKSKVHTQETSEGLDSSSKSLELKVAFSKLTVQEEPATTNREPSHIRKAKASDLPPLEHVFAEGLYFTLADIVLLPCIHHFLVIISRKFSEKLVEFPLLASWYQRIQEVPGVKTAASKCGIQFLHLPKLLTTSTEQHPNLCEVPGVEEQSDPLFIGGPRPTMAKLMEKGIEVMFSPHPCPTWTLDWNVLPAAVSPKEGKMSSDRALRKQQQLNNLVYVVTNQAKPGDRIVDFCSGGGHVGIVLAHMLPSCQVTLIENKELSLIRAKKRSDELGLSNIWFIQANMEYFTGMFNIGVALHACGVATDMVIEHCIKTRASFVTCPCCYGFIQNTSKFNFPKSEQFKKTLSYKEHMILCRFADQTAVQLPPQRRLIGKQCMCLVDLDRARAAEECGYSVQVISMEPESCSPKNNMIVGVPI
row,Target,log2 fold change
1,HSD17B10 (UniProt Q99714),0.04 (inactive)
2,GOLGA6B (UniProt A6NDN3),0.019 (inactive)
3,KARS1 (UniProt Q15046),0.021 (inactive)
4,HSD17B12 (UniProt Q53GQ0),0.025 (inactive)
5,HNRNPD isoform 2 (UniProt Q14103),0.018 (inactive)
6,GNB1 (UniProt P62873),0.026 (inactive)
7,HTT (UniProt P42858),-0.029 (inactive)
8,IFNGR1 (UniProt P15260),0.15 (inactive)
9,GPX4 (UniProt P36969),-0.007 (inactive)
10,HECTD4 (UniProt J3KPF0),0.051 (inactive)
11,GSTCD (UniProt Q8NEC7),-0.025 (inactive)
12,HACE1 (UniProt Q8IYU2),0.183 (inactive)
13,HK1 isoform 2 (UniProt P19367),0.012 (inactive)
14,HDAC10 (UniProt Q969S8),0.147 (inactive)
15,HMGA1 (UniProt P17096),0.056 (inactive)
16,GTF2H1 (UniProt P32780),-0.019 (inactive)
17,ITM2B (UniProt Q9Y287),-0.101 (inactive)
18,HIST2H2BC (UniProt Q6DN03),0.018 (inactive)

row,Target,log2 fold change
1,HADHB (UniProt P55084),0.047 (inactive)
2,HMGCS1 (UniProt Q01581),0.018 (inactive)
3,HSPB1 (UniProt P04792),0.019 (inactive)
4,KDM6A (UniProt O15550),0.026 (inactive)
5,HDAC1 (UniProt Q13547),0.018 (inactive)
6,GSTM4 (UniProt Q03013),0.025 (inactive)
7,ILKAP (UniProt Q9H0C8),-0.05 (inactive)
8,IMMT (UniProt C9J406),-0.084 (inactive)
9,HNRNPM (UniProt M0R019),-0.198 (inactive)
10,HADHA (UniProt P40939),0.052 (inactive)
11,HNRNPD isoform 3 (UniProt Q14103),0.074 (inactive)
12,"HDLBP, A0A024R4E5",0.009 (inactive)
13,HNRNPH2 (UniProt P55795),-0.008 (inactive)
14,IL18R1 (UniProt Q13478),-0.246 (inactive)
15,INTS7 (UniProt Q9NVH2),0.017 (inactive)
16,KBTBD4 isoform 2 (UniProt Q9NVX7),0.025 (inactive)
17,GYPA (UniProt P02724),-0.028 (inactive)

# Compound: O=C(CCCCCCC(=O)Nc1ccccc1)NO [vorinostat]
# Assay: as above
# Method in brief: as §1
row,Target,log2 fold change
1,HSD17B10 (UniProt Q99714),-0.826 (active)
2,GOLGA6B (UniProt A6NDN3),0.117 (inactive)
3,KARS1 (UniProt Q15046),-0.011 (inactive)
4,HSD17B12 (UniProt Q53GQ0),-0.009 (inactive)
5,HNRNPD isoform 2 (UniProt Q14103),0.155 (inactive)
6,GNB1 (UniProt P62873),0.064 (inactive)
7,HTT (UniProt P42858),-0.331 (active)
8,IFNGR1 (UniProt P15260),0.147 (inactive)
9,GPX4 (UniProt P36969),-0.306 (active)
10,HECTD4 (UniProt J3KPF0),-0.472 (active)
11,GSTCD (UniProt Q8NEC7),-0.356 (active)
12,HACE1 (UniProt Q8IYU2),-0.126 (inactive)
13,HK1 isoform 2 (UniProt P19367),-0.264 (active)
14,HDAC10 (UniProt Q969S8),0.211 (inactive)
15,HMGA1 (UniProt P17096),0.111 (inactive)
16,GTF2H1 (UniProt P32780),-0.412 (active)
17,ITM2B (UniProt Q9Y287),0.141 (inactive)

row,Target,log2 fold change
1,HIST2H2BC (UniProt Q6DN03),0.133 (inactive)
2,HADHB (UniProt P55084),-0.199 (inactive)
3,HMGCS1 (UniProt Q01581),0.53 (active)
4,HSPB1 (UniProt P04792),-0.013 (inactive)
5,KDM6A (UniProt O15550),-0.299 (active)
6,HDAC1 (UniProt Q13547),0.644 (active)
7,GSTM4 (UniProt Q03013),0.015 (inactive)
8,ILKAP (UniProt Q9H0C8),-0.288 (active)
9,IMMT (UniProt C9J406),0.174 (inactive)
10,HADHA (UniProt P40939),-0.159 (inactive)
11,HNRNPD isoform 3 (UniProt Q14103),0.078 (inactive)
12,"HDLBP, A0A024R4E5",-0.427 (active)
13,HNRNPH2 (UniProt P55795),-0.243 (active)
14,IL18R1 (UniProt Q13478),0.198 (inactive)
15,INTS7 (UniProt Q9NVH2),-0.149 (inactive)
16,KBTBD4 isoform 2 (UniProt Q9NVX7),-0.311 (active)
17,GYPA (UniProt P02724),0.152 (inactive)

# Compound: O=C(O)c1ccc2c(c1)nc(Nc1cccc(Cl)c1)c1ccncc12 [silmitasertib]
# Assay: as above
# Method in brief: as §1
row,Target,log2 fold change
1,HSD17B10 (UniProt Q99714),-0.011 (inactive)
2,GOLGA6B (UniProt A6NDN3),-0.002 (inactive)
3,KARS1 (UniProt Q15046),0.022 (inactive)
4,HSD17B12 (UniProt Q53GQ0),-0.05 (inactive)
5,HNRNPD isoform 2 (UniProt Q14103),0.009 (inactive)
6,GNB1 (UniProt P62873),0.041 (inactive)
7,HTT (UniProt P42858),0.04 (inactive)
8,IFNGR1 (UniProt P15260),-0.006 (inactive)
9,GPX4 (UniProt P36969),0.017 (inactive)
10,HECTD4 (UniProt J3KPF0),-0.003 (inactive)
11,GSTCD (UniProt Q8NEC7),0.024 (inactive)
12,HACE1 (UniProt Q8IYU2),-0.002 (inactive)
13,HK1 isoform 2 (UniProt P19367),0.028 (inactive)
14,HDAC10 (UniProt Q969S8),0.156 (inactive)
15,HMGA1 (UniProt P17096),0.001 (inactive)
16,GTF2H1 (UniProt P32780),0 (inactive)
17,ITM2B (UniProt Q9Y287),0.013 (inactive)

row,Target,log2 fold change
1,HIST2H2BC (UniProt Q6DN03),-0.098 (inactive)
2,HADHB (UniProt P55084),-0.033 (inactive)
3,HMGCS1 (UniProt Q01581),0.011 (inactive)
4,HSPB1 (UniProt P04792),-0.027 (inactive)
5,KDM6A (UniProt O15550),-0.059 (inactive)
6,HDAC1 (UniProt Q13547),-0.008 (inactive)
7,GSTM4 (UniProt Q03013),0.301 (active)
8,ILKAP (UniProt Q9H0C8),0.053 (inactive)
9,IMMT (UniProt C9J406),0.092 (inactive)
10,HADHA (UniProt P40939),-0.026 (inactive)
11,HNRNPD isoform 3 (UniProt Q14103),0.005 (inactive)
12,"HDLBP, A0A024R4E5",-0.013 (inactive)
13,HNRNPH2 (UniProt P55795),0.005 (inactive)
14,IL18R1 (UniProt Q13478),-0.33 (inactive)
15,INTS7 (UniProt Q9NVH2),-0.011 (inactive)
16,KBTBD4 isoform 2 (UniProt Q9NVX7),0.012 (inactive)
17,GYPA (UniProt P02724),-0.097 (inactive)
